Results from PubChem BioAssay (NCATS).
Records with an inconclusive call do not appear. Calls of active or inactive are those of the source. Unless noted, calls follow the shape of the dose curve; as a rule, active = well fitted curve in the direction sought with a large enough effect; inconclusive = small, poorly fitted or top-dose-only effect, or another doubt; inactive = no such curve, though single readings can be large; an effect the other way counts as inactive or inconclusive.

Key:
[1] = molecular target: Estrogen receptor (Homo sapiens) (UniProt P03372); assay: qHTS assay for small molecule antagonists of estrogen receptor alpha signaling (AID 588513; active = well fitted curve in the direction sought with a large enough effect in the signal ratio, with a control signal flat, not every such curve was filed as active; the % refers to the signal ratio; also: % is scaled to controls: 0 for no effect and ±100 for the full control effect); details: ER-alpha-UAS-bla HEK293, beta-lactamase ratio, antagonist mode; series mostly up to 76.9 µM
Outline: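 Antagonist mode: inhibition of 0.5 nM 17-beta-estradiol-driven beta-lactamase reporter in HEK 293 ER-alpha-UAS-bla cells, 18 h at 37C, CCF4 readout after 2 h at RT. Normalised to estradiol and DMSO; titration fitted to Hill.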

[2] = molecular target: Peroxisome proliferator-activated receptor gamma (Homo sapiens) (UniProt P37231); assay: qHTS assay for small molecule agonists of peroxisome proliferator-activated receptor gamma signaling (AID 588536; active = well fitted curve in the direction sought with a large enough effect in the signal ratio, with a control signal flat, not every such curve was filed as active; the % refers to the signal ratio;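 also: 0% = DMSO basal wells and 100% = rosiglitazone at 2 µM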); details: HEK293 PPARg-UAS-bla, beta-lactamase ratio, 16 h, percent of rosiglitazone response, DMSO as zero; series mostly up to 76.7 µM
Outline: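 This is an agonist-mode beta-lactamase reporter assay in HEK293 PPAR-gamma-UAS-bla cells with 1% charcoal/dextran FBS. Compound titrations ran 16 h at 37 C before CCF4 detection. EC50 and efficacy are Hill fits scaled to 2 uM rosiglitazone (100%) and DMSO basal.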

[3] = qHTS assay for small molecule agonists of retinoid X receptor alpha signaling (AID 588544; calls by dose curve;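 as to activation: 0% = DMSO basal wells and 100% = reference agonist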); details: HEK293T RXRa-UAS-bla, beta-lactamase reporter, 18 h; 530 nm emission
[4] = molecular target: Retinoic acid receptor RXR-alpha (Homo sapiens) (UniProt P19793); assay: as above; details: HEK293T RXRa-UAS-bla, beta-lactamase reporter, 18 h; series mostly up to 76.7 µM
[5] = molecular target: Thyroid hormone receptor beta (Homo sapiens) (UniProt P10828); assay: qHTS assay for small molecule agonists of thyroid hormone receptor beta signaling (AID 588545; calls by dose curve;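 also: 0% = DMSO only and 100% = 10 nM T3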); details: TR-UAS-bla GripTite HEK 293, beta-lactamase ratio, agonist mode, 18 h; series mostly up to 76.7 µM
Outline: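 Stimulation of a TR-driven beta-lactamase reporter was quantified in GripTite HEK 293 cells. Compound series ran for 18 hrs; curves were normalized to T3 and DMSO controls and fitted to yield EC50.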

[6] = qHTS assay for small molecule antagonists of retinoid X receptor alpha signaling (AID 588546; active = well fitted inhibition curve with a large enough effect in the signal ratio, with a control signal flat, not every such curve was filed as active; the % refers to the signal ratio;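 also: cells stimulated with 9-cis-retinoic acid as agonist; % is scaled to controls: 0 for no effect and ±100 for the full control effect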); details: HEK293T RXRa-UAS-bla, beta-lactamase ratio, antagonist mode; measured here: W530 green channel, cytotoxicity proxy
Outline: (§1)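 Beta-lactamase reporter inhibition, read as CCF4 fluorescence ratio (ex 405, em 460/530 nm) after 2 h at RT. HEK293T UAS-bla cells, 2500/well, were stimulated with 9-cis-RA at 500 or 100 nM final alongside test compound for 18 h at 37 C.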

[7] = molecular target: Retinoic acid receptor RXR-alpha (Homo sapiens) (UniProt P19793); assay: as above; details: HEK293T RXRa-UAS-bla, beta-lactamase ratio, antagonist mode
Outline: as §1

[8] = molecular target: Thyroid hormone receptor beta (Homo sapiens) (UniProt P10828); assay: qHTS assay for small molecule antagonists of thyroid hormone receptor beta signaling (AID 588547; active = well fitted inhibition curve with a large enough effect in the signal ratio, with a control signal flat, not every such curve was filed as active; the % refers to the signal ratio;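 also: cells stimulated with 0.4 nM T3 agonist during compound exposure; % is scaled to controls: 0 for no effect and ±100 for the full control effect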); details: TR-UAS-bla HEK293, beta-lactamase ratio, antagonist mode, 18 h
Outline: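 TR-UAS-bla GripTite HEK293 cells in 2% charcoal/dextran FBS medium; compounds 0.59 nM to 92 uM with T3 at 0.4nM final, 18 h at 37 C. Beta-lactamase read by CCF4 fluorescence (460/530 nm); Hill fits gave IC50 and efficacy.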

[9] = qHTS assay for small molecule activators of the nuclear factor-kappa B (NF-kB) signaling pathway (AID 651749; active = well fitted activation curve with a large enough effect in the signal ratio; the % refers to the signal ratio; also: % of control where 0% means no effect); details: NF-kB-bla ME-180 cells, beta-lactamase FRET ratio, 16 h; activation: stronger effect = higher value
Outline: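 In this qHTS format, compounds acting as activators increase NF-kB-driven beta-lactamase in ME-180 cells, measured as disrupted FRET after 16 hr exposure at 37C and 5% CO2.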

[10] = qHTS assay for environmental chemicals that activate the Aryl hydrocarbon Receptor (AhR) signaling pathway (AID 651777); details: 1A2-DRE human hepatoma cells, luciferase, 24 h; activation: stronger effect = higher value; also: % of control where 0% means no effect; nearly all actives have a fitted effect of over 15% in size
Outline: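 Luminescence (One-Glo, 30 min, room temperature) reports AhR-driven luciferase in stably transfected human hepatoma cells bearing DRE and CYP1A2 promoter. Cells (1,200/well) were treated with compound for 24 hr at 37 C in qHTS format.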

[11] = molecular target: Peroxisome proliferator-activated receptor alpha (Homo sapiens) (UniProt Q07869); assay: qHTS assay for small molecule agonists of the peroxisome proliferator-activated receptor alpha (PPARalpha) signaling pathway (AID 651778); details: PathHunter PPARalpha complementation, chemiluminescence, 6 h; max response: stronger effect = higher value; also: % of control where 0% means no effect
Outline: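 Enzyme-fragment complementation assay in which ligand-bound PPARalpha translocates and forms an active enzyme that generates chemiluminescence. Cells were plated overnight, exposed to compound for 6 hr at 37 C, and then given detection reagent for 60 min at room temperature.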

[12] = qHTS assay for small molecule agonists of the antioxidant response element (ARE) signaling pathway measured by Nrf2-dependant transcriptional activity - cell viability counter screen (AID 720653; active = well fitted curve in the direction sought with a large enough effect in the repeat runs; an effect the other way counts as inactive or inconclusive; also: % is scaled to controls: 0 for no effect and ±100 for the full control effect); details: ARE-bla HepG2 viability, CellTiter-Glo ATP luminescence, 16 h; max response: stronger effect = lower value
Outline: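 ARE-bla HepG2 cells treated with compounds for 16 h at 37C; this counter screen measures viability as intracellular ATP by CellTiter-Glo luminescence after 30 min at room temperature.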

[13] = qHTS assay for cell viability of HEK293 cells (AID 743288); details: ATP luminescence (CellTiter-Glo), 18 h; max response: stronger effect = lower value; also: % is scaled to controls: 0 for no effect and ±100 for the full control effect; nearly all actives have a fitted effect of over 50% in size
Outline: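 Readout is luciferase-coupled ATP content (CellTiter-Glo luminescence, 30 min room temperature) as a measure of metabolically competent cells. Parental HEK293 cells were plated 5 h or more before compound addition, then treated 18 h at 37 C.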

[14] = qHTS assay for cell viability of the p53RE-bla HCT-116 cell line (AID 743292); details: p53RE-bla HCT-116 viability, ATP luminescence, 16 h; series mostly up to 95 µM; also: % is scaled to controls: 0 for no effect and ±100 for the full control effect; nearly all actives have a fitted effect of over 55% in size
Outline: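 ATP-based luminescent viability (CellTiter-Glo, 30 min RT) after 16 h compound treatment at 37 C of p53RE-bla HCT-116 cells, seeded at 4,000 cells/well and rested 5 h before dosing.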

[15] = molecular target: Nuclear receptor subfamily 1 group I member 2 (Rattus norvegicus) (UniProt Q9R1A7); assay: qHTS assay for small molecule activators of the rat pregnane X receptor (rPXR) signaling pathway (AID 651751; call rule not given here; also: 0% is about no effect); details: rPXR reporter cells, luciferase (One-Glo), 24 h
[16] = qHTS assay for small molecule activators of the human pregnane X receptor (PXR) signaling pathway (AID 720659; call rule not given here; also: 0% is about no effect); details: DPX-2 HepG2 CYP3A4-luciferase, 24 h; series mostly up to 92.3 µM
[17] = molecular target: Peroxisome proliferator-activated receptor gamma (Homo sapiens) (UniProt P37231); assay: qHTS assay for small molecule antagonists of peroxisome proliferator-activated receptor gamma signaling (AID 588537; active = well fitted inhibition curve with a large enough effect in the signal ratio, with a control signal flat, not every such curve was filed as active; the % refers to the signal ratio;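 also: reporter cells co-stimulated with 50 nM rosiglitazone agonist during compound treatment; % of control where 0% means no effect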); details: HEK293 PPARg-UAS-bla, beta-lactamase ratio, antagonist mode; series mostly up to 76.8 µM
Outline: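 Fluorescence at 460 and 530 nm (405 nm excitation) reported beta-lactamase cleavage of CCF4 after 2 h room-temperature loading. HEK293 reporter cells in 1% charcoal/dextran-treated FBS had received compound and rosiglitazone for 16 h.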

[18] = molecular target: Vitamin D3 receptor (Homo sapiens) (UniProt P11473); assay: qHTS assay for small molecule agonists of vitamin D receptor signaling (AID 588543; calls by dose curve;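 also: 0% = DMSO basal and 100% = reference agonist control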); details: HEK293T VDR-UAS-bla, beta-lactamase ratio, 16 h; series mostly up to 76.8 µM
Outline: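 Agonist-mode beta-lactamase reporter: HEK293T VDR-UAS-bla cells in charcoal-stripped 2% FBS, compound series 16 h 37 C, CCF4 2 h RT. EC50 from Hill fit, scaled against DMSO and 50 nM calcitriol control.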

[19] = qHTS assay for small molecule activators of the p53 signaling pathway (AID 651743; active = well fitted activation curve with a large enough effect in the signal ratio, not every such curve was filed as active; the % refers to the signal ratio; also: % of control where 0% means no effect); details: HCT-116 p53RE-bla, beta-lactamase FRET ratio, 16 h; activation: stronger effect = higher value
Outline: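 Following 16 hours of compound exposure at 37 C, HCT-116 cells bearing the p53RE-bla reporter were loaded with LiveBLAzer B/G FRET substrate for 2 hours at room temperature and fluorescence intensity was recorded.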

[20] = qHTS assay for small molecule agonists of the antioxidant response element (ARE) signaling pathway measured by Nrf2-dependant transcriptional activity (AID 720636; active = well fitted curve in the direction sought with a large enough effect in the repeat runs; an effect the other way counts as inactive or inconclusive; also: % of control where 0% means no effect); details: ARE-luc HepG2, Nrf2 luciferase reporter, 16 h; series mostly up to 92.4 µM
Outline: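 Nrf2-dependent transcription read as ONE-Glo luciferase signal from ARE-luc HepG2 reporter cells after 16 hr compound treatment at 37 C, 5% CO2, in assay medium with 1% dialyzed FBS.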

Peroxisome proliferator-activated receptor gamma (Homo sapiens), sequence (P37231 whole entry, looked up): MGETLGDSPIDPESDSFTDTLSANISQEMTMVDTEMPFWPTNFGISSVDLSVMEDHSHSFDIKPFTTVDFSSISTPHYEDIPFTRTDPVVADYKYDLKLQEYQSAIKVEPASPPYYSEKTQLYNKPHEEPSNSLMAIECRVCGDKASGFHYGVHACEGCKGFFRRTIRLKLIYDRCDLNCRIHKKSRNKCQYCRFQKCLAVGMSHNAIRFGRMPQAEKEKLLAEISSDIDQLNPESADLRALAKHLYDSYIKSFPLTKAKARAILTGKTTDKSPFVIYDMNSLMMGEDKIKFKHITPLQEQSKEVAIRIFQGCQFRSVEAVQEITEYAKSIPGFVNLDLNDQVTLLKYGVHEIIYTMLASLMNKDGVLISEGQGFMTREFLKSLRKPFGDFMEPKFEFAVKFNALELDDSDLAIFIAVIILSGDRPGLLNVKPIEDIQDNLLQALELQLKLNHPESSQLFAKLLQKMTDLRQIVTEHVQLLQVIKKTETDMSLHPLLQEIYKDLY
Estrogen receptor (Homo sapiens), sequence (P03372 whole entry, looked up): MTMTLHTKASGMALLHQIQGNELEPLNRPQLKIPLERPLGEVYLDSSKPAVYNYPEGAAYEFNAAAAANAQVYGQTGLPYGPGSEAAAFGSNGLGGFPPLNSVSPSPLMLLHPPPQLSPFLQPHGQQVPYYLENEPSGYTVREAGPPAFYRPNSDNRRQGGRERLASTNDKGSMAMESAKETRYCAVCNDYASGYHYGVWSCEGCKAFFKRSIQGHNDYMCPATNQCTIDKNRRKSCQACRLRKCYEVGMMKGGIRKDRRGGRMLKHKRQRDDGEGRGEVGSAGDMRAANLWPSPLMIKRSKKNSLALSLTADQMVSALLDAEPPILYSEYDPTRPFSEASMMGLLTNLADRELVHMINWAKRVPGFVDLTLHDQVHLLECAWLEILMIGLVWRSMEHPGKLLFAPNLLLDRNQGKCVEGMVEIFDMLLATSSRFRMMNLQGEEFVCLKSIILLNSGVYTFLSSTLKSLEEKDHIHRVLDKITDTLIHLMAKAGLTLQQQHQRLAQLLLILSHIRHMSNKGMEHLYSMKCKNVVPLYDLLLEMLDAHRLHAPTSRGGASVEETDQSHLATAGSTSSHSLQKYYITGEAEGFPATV
Retinoic acid receptor RXR-alpha (Homo sapiens), sequence (P19793 whole entry, looked up): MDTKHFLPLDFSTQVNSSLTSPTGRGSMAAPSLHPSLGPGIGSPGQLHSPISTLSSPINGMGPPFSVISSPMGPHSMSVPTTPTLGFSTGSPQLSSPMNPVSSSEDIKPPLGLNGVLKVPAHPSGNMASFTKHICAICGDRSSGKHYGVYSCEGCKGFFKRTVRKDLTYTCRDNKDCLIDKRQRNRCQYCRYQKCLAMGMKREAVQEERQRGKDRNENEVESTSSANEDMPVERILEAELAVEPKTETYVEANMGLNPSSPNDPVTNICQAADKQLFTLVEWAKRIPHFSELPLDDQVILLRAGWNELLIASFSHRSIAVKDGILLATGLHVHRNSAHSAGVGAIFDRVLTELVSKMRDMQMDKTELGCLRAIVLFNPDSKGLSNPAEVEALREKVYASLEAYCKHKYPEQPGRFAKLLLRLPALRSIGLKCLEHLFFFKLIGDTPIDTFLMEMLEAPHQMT
Nuclear receptor subfamily 1 group I member 2 (Rattus norvegicus), sequence (Q9R1A7 whole entry, looked up): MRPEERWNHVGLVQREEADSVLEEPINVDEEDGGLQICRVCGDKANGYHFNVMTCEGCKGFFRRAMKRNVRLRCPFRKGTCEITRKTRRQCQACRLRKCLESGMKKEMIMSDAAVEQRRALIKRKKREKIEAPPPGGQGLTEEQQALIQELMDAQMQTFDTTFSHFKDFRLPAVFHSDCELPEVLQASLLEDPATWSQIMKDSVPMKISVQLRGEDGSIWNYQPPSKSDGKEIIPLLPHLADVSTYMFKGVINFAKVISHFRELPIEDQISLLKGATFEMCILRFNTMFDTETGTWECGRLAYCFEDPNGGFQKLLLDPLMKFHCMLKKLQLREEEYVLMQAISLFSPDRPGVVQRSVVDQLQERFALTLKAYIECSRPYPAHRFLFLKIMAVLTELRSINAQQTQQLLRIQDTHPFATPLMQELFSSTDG
Peroxisome proliferator-activated receptor alpha (Homo sapiens), sequence (Q07869 whole entry, looked up, the tested form may be a part): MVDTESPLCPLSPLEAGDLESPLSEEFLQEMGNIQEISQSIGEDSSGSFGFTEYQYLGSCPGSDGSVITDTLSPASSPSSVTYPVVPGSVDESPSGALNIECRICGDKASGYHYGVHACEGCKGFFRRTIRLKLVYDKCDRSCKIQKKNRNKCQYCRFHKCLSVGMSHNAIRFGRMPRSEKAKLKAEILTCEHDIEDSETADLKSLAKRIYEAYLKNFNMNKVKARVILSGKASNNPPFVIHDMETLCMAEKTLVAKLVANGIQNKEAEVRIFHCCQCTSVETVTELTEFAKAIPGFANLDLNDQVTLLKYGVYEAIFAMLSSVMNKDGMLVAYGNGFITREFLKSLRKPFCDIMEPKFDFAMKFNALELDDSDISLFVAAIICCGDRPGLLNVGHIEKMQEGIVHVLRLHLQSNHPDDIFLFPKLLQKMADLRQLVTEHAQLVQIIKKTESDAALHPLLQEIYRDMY
Vitamin D3 receptor (Homo sapiens), sequence (P11473 whole entry, looked up): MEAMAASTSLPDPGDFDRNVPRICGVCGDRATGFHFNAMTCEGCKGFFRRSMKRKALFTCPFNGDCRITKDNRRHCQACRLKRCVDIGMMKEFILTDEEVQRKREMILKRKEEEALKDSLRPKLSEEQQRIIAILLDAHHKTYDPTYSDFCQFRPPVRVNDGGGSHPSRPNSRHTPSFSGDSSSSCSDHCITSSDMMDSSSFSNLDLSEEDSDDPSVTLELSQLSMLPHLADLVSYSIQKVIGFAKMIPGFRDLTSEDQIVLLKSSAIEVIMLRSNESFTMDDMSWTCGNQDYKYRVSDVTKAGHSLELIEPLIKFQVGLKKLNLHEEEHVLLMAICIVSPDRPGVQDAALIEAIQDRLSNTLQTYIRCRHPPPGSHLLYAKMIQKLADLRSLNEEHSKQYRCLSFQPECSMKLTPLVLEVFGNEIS
Thyroid hormone receptor beta (Homo sapiens), sequence (P10828 whole entry, looked up): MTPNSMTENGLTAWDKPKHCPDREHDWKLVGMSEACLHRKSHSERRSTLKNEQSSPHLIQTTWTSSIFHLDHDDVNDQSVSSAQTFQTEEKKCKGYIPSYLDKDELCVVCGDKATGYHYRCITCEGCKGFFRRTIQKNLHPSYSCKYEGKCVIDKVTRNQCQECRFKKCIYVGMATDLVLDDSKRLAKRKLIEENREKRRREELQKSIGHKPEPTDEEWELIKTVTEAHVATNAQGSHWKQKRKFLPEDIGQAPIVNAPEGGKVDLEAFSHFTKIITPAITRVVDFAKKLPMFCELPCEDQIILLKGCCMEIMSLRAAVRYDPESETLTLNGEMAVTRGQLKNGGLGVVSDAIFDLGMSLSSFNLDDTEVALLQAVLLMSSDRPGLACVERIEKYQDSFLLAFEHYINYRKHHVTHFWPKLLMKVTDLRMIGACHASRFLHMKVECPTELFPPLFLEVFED

Nc1nc(N)nc(-c2ccccc2)n1
-13.3%: max response [6]
-9.5%: max response [3]
inactive: Potency [1] | outcome [2] | Potency [4] | Potency [5] | max response [7] -4.65% | activity change % (negative = inhibition) [8] 13.3% | activation [9] 0.267% | activation [10] 5.62% | max response [11] 0.149% | max response [12] -8.33% | max response [13] -4.29% | Potency [14] | max response [15] 2.49% | outcome [16]

CCCCCCCCCCCCO
-12.2%: max response [3]
inactive: Potency [1] | outcome [2] | Potency [17] | outcome [18] | Potency [4] | Potency [5] | max response [7] 8.28% | activity change % (negative = inhibition) [8] -1.52% | activation [19] -3.58% | activation [10] 2.81% | max response [11] -0.593% | Potency [20] | max response [12] -4.36% | max response [13] -11.9% | Potency [14] | max response [15] 1.35% | outcome [16]
-2.04%: max response [6]

CCCCCCCCCCCCCO
inactive: Potency [1] | outcome [2] | Potency [17] | outcome [18] | Potency [4] | Potency [5] | max response [7] 3.57% | activation [19] -3% | activation [10] 0.322% | max response [11] 1.19% | max response [12] -9.94% | max response [13] -5.94% | Potency [14] | max response [15] 1.91% | outcome [16]
-5.73%: max response [6]
-5.38%: max response [3]

CCC(=O)C1C(=O)CC(C(=O)O)CC1=O (stereo not drawn)
-10.4%: max response [3]
inactive: Potency [1] | outcome [2] | Potency [17] | outcome [18] | Potency [4] | Potency [5] | activation [19] 2.03% | activation [9] 0.776% | activation [10] -0.512% | max response [11] 1.2% | Potency [20] | max response [13] 6.24% | max response [15] -8.49% | outcome [16]

O=C(O)c1ccc(C(=O)O)c(C(=O)O)c1
inactive: Potency [1] | outcome [2] | Potency [17] | Potency [4] | Potency [5] | max response [7] -0.212% | activity change % (negative = inhibition) [8] 8.09% | activation [9] -0.152% | activation [10] 0.771% | max response [11] -1.17% | Potency [20] | max response [12] -4.75% | max response [13] -0.128% | Potency [14] | max response [15] 0.399% | outcome [16]
-4.49%: max response [6]
-17.6%: max response [3]

NCCCCCCCCCCC(=O)O
inactive: Potency [1] | outcome [2] | Potency [17] | outcome [18] | Potency [4] | activity change % (negative = inhibition) [8] -1.93% | activation [19] 0.322% | activation [9] -0.282% | activation [10] 6.19% | max response [11] -1.64% | max response [12] -2.31% | max response [13] -12% | Potency [14] | max response [15] 1.01%
-7.72%: max response [3]

COC(=O)c1ccccc1C(=O)O
inactive: Potency [1] | outcome [2] | Potency [17] | outcome [18] | Potency [4] | Potency [5] | max response [7] -10.2% | activity change % (negative = inhibition) [8] -12.2% | activation [19] -3.42% | activation [9] -0.0496% | activation [10] 0.0502% | max response [11] -0.96% | max response [12] -2.33% | max response [13] -13.6% | Potency [14] | max response [15] 2.64% | outcome [16]
-12.1%: max response [3]
-4.92%: max response [6]

CC(C)c1ccc2cc(C(C)C)ccc2c1
-11.7%: max response [6]
inactive: Potency [1] | Potency [17] | outcome [18] | max response [7] -6.87% | activity change % (negative = inhibition) [8] -11% | activation [9] -0.342% | activation [10] 1.48% | max response [11] -0.981% | max response [12] 7.43% | max response [13] -0.947% | Potency [14] | max response [15] 1.57% | outcome [16]

O=C(c1ccc(Cl)cc1)c1ccc(Cl)cc1
6.29%: max response [3]
-11.4%: max response [6]
inactive: Potency [1] | outcome [2] | Potency [17] | outcome [18] | Potency [4] | Potency [5] | max response [7] 7.91% | activation [19] 1.92% | activation [9] 1.57% | activation [10] -0.153% | max response [11] -1.26% | Potency [20] | max response [12] -5.32% | max response [13] -7.2% | Potency [14] | max response [15] 0.85% | outcome [16]

CC1(C)C(C=C(Cl)Cl)[C@H]1C(=O)OCc1cccc(Oc2ccccc2)c1 (stereo partly drawn)
inactive: Potency [1] | max response [7] -0.468% | activity change % (negative = inhibition) [8] 5.41% | activation [19] -1.46% | max response [11] -1.89% | Potency [20] | max response [12] -12.3% | max response [13] -12.9% | Potency [14]
-16.1%: max response [6]

COC(=O)c1cccc(C(=O)OC)c1
-14.8%: max response [6]
-11.8%: max response [3]
inactive: Potency [1] | outcome [2] | Potency [17] | outcome [18] | Potency [4] | max response [7] -0.335% | activity change % (negative = inhibition) [8] 1.41% | activation [19] 2.13% | activation [10] 1.87% | max response [11] 0.364% | Potency [20] | max response [12] -6.37% | max response [13] -8.05% | Potency [14] | max response [15] 2.45%

C/C=C/C=C/CCCCCCCO
11.1%: max response [3]
inactive: Potency [1] | Potency [17] | outcome [18] | Potency [4] | Potency [5] | max response [7] -19.2% | activity change % (negative = inhibition) [8] -0.935% | activation [19] 7.24% | activation [9] -0.666% | activation [10] -1.79% | max response [11] 0.881% | Potency [20] | max response [12] -8.82% | max response [13] -6.91% | Potency [14] | max response [15] -0.307% | outcome [16]
19.5%: max response [6]
